Measurements: PubChem BioAssay (Tox21)
A number with no mark means an inactive call. Results filed as inconclusive are left out. A call without a number means that no potency is given here. Activity calls are given as the source filed them. Unless noted, the call rests on the fitted dose curve; in most records, active means well fitted curve in the direction sought with a large enough effect in the repeat runs; inconclusive means weak or mixed curves; inactive means no such curve, though single readings can be large; an effect the other way counts as inactive or inconclusive.

Key:
[1] = qHTS assay to identify small molecule agonists of the estrogen receptor alpha (ER-alpha) signaling pathway in the presence of an antagonist - cell viability counter screen (AID 1259386);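 further: series mostly up to about 92 µM; cells exposed to compounds for 22 h at 37 °C before the viability read; nearly all actives have a fitted effect of over 30% in size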
Outline: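 Viability counter screen using VM7Luc4E2 (full-length ER-alpha, four ERE-luciferase). The cells were treated with compounds alongside ICI-182,780 10.0nM for 22hr, and live-cell protease fluorescence was quantified with CellTiter-Fluor.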

[2] = target: Progesterone receptor (Homo sapiens) (UniProt P06401); assay: qHTS assay to identify small molecule agonists of the progesterone receptor (PR) signaling pathway (AID 1346784; calls by dose curve; further: nearly all actives have a fitted effect of over 30% in size; further: potency means the concentration at half of the fitted maximal effect)
Progesterone receptor (Homo sapiens), sequence (P06401 whole entry, looked up): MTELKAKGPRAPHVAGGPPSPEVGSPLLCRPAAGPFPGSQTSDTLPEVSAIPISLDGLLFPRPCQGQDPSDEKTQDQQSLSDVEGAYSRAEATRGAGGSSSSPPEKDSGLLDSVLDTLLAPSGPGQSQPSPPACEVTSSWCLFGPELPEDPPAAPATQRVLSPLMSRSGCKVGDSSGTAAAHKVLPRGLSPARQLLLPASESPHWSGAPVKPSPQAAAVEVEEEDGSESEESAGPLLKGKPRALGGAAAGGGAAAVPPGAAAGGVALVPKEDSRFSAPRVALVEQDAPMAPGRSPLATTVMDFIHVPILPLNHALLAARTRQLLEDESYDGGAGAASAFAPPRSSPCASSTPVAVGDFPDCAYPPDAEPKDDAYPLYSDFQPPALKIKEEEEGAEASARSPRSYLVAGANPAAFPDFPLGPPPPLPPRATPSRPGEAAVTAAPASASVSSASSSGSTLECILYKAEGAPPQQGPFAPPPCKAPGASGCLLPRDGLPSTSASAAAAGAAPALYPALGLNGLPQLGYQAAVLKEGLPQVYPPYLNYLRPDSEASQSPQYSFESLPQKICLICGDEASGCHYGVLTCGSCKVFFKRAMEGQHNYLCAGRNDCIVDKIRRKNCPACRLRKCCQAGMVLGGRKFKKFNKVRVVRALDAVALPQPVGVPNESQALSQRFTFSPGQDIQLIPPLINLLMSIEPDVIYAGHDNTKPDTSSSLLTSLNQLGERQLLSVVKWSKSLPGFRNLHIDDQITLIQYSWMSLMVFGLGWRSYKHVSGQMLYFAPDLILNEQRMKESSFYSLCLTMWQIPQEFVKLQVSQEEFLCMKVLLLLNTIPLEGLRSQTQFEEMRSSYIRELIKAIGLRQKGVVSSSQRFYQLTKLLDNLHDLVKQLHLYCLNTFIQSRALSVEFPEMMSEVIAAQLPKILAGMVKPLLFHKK
Outline: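 Using charcoal-stripped serum (2%) to limit endogenous steroids, PR-UAS-bla HEK 293T cells received compounds for 16 hr at 37C after 6 hr plating; beta-lactamase FRET fluorescence was recorded following 2 hr substrate loading at room temperature.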

[3] = target: Progesterone receptor (Homo sapiens) (UniProt P06401); assay: qHTS assay to identify small molecule antagonists of the progesterone receptor (PR) signaling pathway (AID 1346795; active means well fitted inhibition curve with a large enough effect in the signal ratio in the repeat runs, not every such curve was filed as active; the % refers to the signal ratio)
Outline: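 Inhibition of R5020-induced (1 nM final) beta-lactamase reporter signal in PR-UAS-bla HEK293T cells was scored by FRET fluorescence after overnight (16 hr) compound treatment.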

[4] = qHTS assay to identify small molecule antagonists of the progesterone receptor (PR) signaling pathway - cell viability counter screen (AID 1346798); further: series mostly up to about 92 µM; nearly all actives have a fitted effect of over 50% in size
Outline: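 ATP content as viability readout: CellTiter-Glo luminescence, 30 min room temperature, in PR-UAS-bla HEK293T cells after 16 hr compound/R5020 treatment at 37C and 5% CO2.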

[5] = qHTS assay to identify small molecule agonists of the progesterone receptor (PR) signaling pathway - cell viability counter screen (AID 1346799; calls by dose curve; further: nearly all actives have a fitted effect of over 45% in size)
Outline: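 Cytotoxicity in PR-bla HEK293T cells: 16 h compound, 37C; CellTiter-Glo added post-FRET read; luminescence after 30 min RT.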

[6] = qHTS assay to identify small molecule antagonists of the TGF-beta/Smad signaling pathway - cell viability counter screen (AID 1346824); further: nearly all actives have a fitted effect of over 50% in size
Outline: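 SBE-bla HEK 293T cells, incubated overnight, then compound plus 0.25 ng/mL TGF-beta1 (stock added) for 5 hr at 37 C. Viability was read in the same wells by CellTiter-Glo luminescence after 30 min at room temperature.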

[7] = qHTS assay to identify small molecule agonists of the TGF-beta/Smad signaling pathway - cell viability counter screen (AID 1346829); further: top concentration of the series differs between compounds; nearly all actives have a fitted effect of over 45% in size
Outline: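 Tox21 qHTS format: SBE-bla HEK 293T cells treated with DMSO-dissolved compounds for 5 hr; CellTiter-Glo luminescence after 30 min at room temperature.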

[8] = qHTS assay to identify small molecule agonists of the TGF-beta/Smad signaling pathway (AID 1346859; active means well fitted activation curve with a large enough effect in the signal ratio in the repeat runs, not every such curve was filed as active; the % refers to the signal ratio; further: series mostly up to about 77 µM)
Outline: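 Stable Smad binding element-beta-lactamase HEK 293T cells; 5 hr compound exposure at 37 C under 5% CO2; 2 hr room-temperature substrate step; fluorescence excited at 405 nm, collected at 460 nm and 530 nm.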

[9] = target: Thyrotropin-releasing hormone receptor (Homo sapiens) (UniProt P34981); assay: qHTS assay to identify small molecule antagonists of the thyrotropin-releasing hormone receptor (TRHR) signaling pathway (AID 1346877; active means well fitted inhibition curve with a large enough effect in the repeat runs, not every such curve was filed as active; further: series mostly up to about 51 µM)
Thyrotropin-releasing hormone receptor (Homo sapiens), sequence (P34981 whole entry, looked up): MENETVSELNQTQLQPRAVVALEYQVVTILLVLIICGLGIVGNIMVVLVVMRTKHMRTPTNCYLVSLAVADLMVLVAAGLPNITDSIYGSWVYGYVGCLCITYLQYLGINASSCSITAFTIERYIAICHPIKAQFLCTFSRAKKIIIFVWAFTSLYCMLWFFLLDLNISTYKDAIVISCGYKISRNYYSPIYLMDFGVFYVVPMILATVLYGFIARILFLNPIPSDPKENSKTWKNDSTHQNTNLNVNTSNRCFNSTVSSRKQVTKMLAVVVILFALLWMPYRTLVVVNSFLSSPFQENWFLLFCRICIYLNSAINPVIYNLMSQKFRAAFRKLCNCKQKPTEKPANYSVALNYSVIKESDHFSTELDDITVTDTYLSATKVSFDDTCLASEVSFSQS
Outline: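 Following an 18 h incubation at 37 °C and a 2 h calcium dye load, TRHR-HEK293 cells were exposed to compound (5 min, room temperature) and challenged with TRH, 1 nM final.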

[10] = target: Thyrotropin-releasing hormone receptor (Homo sapiens) (UniProt P34981); assay: qHTS assay to identify small molecule agonists of the thyrotropin-releasing hormone receptor (TRHR) signaling pathway (AID 1346891; calls by dose curve;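 further: HEK293 cells expressing TRHR with calcium dye readout; series mostly up to about 58 µM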)
Outline: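 In 1536-format, 1500 TRHR-Hek293 cells per well grew 18 h, took up calcium dye for 2 h at 37 °C, received compound, and were read kinetically; 15-point titrations, triplicates.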

[11] = Human pregnane X receptor (PXR) small molecule agonists, qHTS cell viability counter screen (AID 1346977); further: nearly all actives have a fitted effect of over 50% in size
Outline: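 Readout is CellTiter-Fluor fluorescence from PXR-Luc HepG2 cells. Plated cells rested 5hr, then were treated with compounds for 24hr at 37C and 5% CO2, with reagent present during the last hour.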

[12] = Caspase-3/7 induction in CHO-K1 cells by small molecules, qHTS cell viability counter screen (AID 1346979); further: nearly all actives have a fitted effect of over 35% in size
Outline: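 To flag cytotoxic compounds, treated CHO-K1 wild-type cells were given CellTiter-Fluor at 16hr and read fluorescently after 1hr at 37C; the caspase-3/7 luminescence was measured in these same wells.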

[13] = Caspase-3/7 induction in CHO-K1 cells by small molecules, qHTS assay (AID 1346980); further: nearly all actives have a fitted effect of over 15% in size
Outline: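 Wild-type CHO-K1 cells exposed to compounds for 17hr at 37 C, 5% CO2. Caspase-3/7 activity then measured by Caspase-Glo 3/7 luminescence after 30min at room temperature.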

[14] = Caspase-3/7 induction in HepG2 cells by small molecules, qHTS cell viability counter screen (AID 1346981); further: series mostly up to about 92 µM; nearly all actives have a fitted effect of over 30% in size
Outline: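 Viability determined by CellTiter-Fluor fluorescence in HepG2 wells also used for the luminescent Caspase-Glo 3/7 read. Compounds were present for 16 hr at 37 C, 5% CO2 before reagent addition.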

[15] = target: Nuclear receptor subfamily 1 group I member 2 (Homo sapiens) (UniProt O75469); assay: Human pregnane X receptor (PXR) small molecule agonists, qHTS assay (AID 1346982); further: nearly all actives have a fitted effect of over 35% in size; further: potency means the concentration at half of the fitted maximal effect
Nuclear receptor subfamily 1 group I member 2 (Homo sapiens), sequence (O75469 whole entry, looked up): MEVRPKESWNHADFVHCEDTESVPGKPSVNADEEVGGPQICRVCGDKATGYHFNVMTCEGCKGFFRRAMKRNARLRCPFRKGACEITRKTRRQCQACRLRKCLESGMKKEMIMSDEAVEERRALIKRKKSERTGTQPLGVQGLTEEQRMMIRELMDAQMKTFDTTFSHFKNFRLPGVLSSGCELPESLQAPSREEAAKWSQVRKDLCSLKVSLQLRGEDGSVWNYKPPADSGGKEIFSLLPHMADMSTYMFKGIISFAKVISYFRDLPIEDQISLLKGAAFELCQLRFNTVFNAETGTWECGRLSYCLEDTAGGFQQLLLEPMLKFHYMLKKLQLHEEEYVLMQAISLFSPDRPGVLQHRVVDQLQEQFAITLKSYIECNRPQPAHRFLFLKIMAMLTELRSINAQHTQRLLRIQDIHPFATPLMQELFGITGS
Outline: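 Compound-induced hPXR transactivation of a CYP3A4 luciferase reporter was scored in HepG2 PXR-Luc cells over 24 hr at 37 C, 5% CO2, by luminescence.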

[16] = target: Acetylcholinesterase (Homo sapiens) (UniProt P22303); assay: Acetylcholinesterase (AChE) small molecule antagonists: colormetric cell-based qHTS assay (AID 1347395; calls by dose curve; further: nearly all actives have a fitted effect of over 30% in size; further: potency means the concentration at half of the fitted maximal effect)
Acetylcholinesterase (Homo sapiens), sequence (P22303 whole entry, looked up): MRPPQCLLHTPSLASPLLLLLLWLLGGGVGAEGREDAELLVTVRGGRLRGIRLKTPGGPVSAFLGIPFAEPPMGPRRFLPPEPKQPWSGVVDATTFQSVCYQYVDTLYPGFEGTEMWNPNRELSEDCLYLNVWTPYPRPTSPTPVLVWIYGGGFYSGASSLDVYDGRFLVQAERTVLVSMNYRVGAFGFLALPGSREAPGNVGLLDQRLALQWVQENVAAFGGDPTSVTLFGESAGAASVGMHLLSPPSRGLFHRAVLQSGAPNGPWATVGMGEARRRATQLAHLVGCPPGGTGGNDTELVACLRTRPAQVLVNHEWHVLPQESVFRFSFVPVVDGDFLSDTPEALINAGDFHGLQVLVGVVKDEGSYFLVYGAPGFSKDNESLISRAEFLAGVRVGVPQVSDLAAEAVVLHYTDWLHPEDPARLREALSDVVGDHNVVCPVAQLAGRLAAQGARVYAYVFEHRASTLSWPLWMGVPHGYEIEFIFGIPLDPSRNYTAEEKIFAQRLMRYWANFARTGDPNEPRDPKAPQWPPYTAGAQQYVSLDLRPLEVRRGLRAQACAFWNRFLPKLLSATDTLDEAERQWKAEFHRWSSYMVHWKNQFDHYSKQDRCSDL
Outline: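 Neuroblastoma line SH-SY5Y supplied the enzyme; cells were preincubated with compound for 30 min at 37 C and 5% CO2. Acetylthiocholine with DTNB was then added for 90 min at 37 C, and thiocholine was measured by colour.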

[17] = Caspase-3/7 induction in HepG2 cells by small molecules, qHTS assay (AID 1346978); further: nearly all actives have a fitted effect of over 15% in size
Outline: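 Wild-type HepG2 cells, 2,000/well, settled 5 hr at 37 C and 5% CO2, then compound-treated for 17 hr; caspase-3/7 activity read by luminescent Caspase-Glo 3/7 after 30 min at room temperature.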

[18] = target: Nuclear receptor subfamily 1 group I member 2 (Rattus norvegicus) (UniProt Q9R1A7); assay: Rat pregnane X receptor (rPXR) activation by small molecules, qHTS assay (AID 1346983); conditions: rPXR luciferase reporter cells, One-Glo luminescence, 24 h; max activation: active compounds read high; further: nearly all actives have a fitted effect of over 20% in size
Nuclear receptor subfamily 1 group I member 2 (Rattus norvegicus), sequence (Q9R1A7 whole entry, looked up): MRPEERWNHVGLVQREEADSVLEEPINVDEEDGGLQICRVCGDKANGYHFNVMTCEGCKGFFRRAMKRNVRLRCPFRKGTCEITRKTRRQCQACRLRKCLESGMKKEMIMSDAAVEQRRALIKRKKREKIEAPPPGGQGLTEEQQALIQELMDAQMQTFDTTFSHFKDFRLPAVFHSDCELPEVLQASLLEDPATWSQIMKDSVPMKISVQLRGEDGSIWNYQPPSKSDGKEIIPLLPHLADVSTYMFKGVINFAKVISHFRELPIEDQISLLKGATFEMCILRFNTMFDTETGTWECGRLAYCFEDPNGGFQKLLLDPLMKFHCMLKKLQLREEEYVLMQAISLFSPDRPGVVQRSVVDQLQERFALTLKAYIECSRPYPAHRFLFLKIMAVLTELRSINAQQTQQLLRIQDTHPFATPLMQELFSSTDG
Outline: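 Cell-based rPXR activation assay: rPXR cells, 2,000 per well, rested 5hr at 37 C, then exposed to compounds in DMSO for 24 hr at 37 C. Luciferase activity read by One-Glo luminescence after 30 min at room temperature.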

[19] = target: Nuclear receptor subfamily 1 group I member 2 (Homo sapiens) (UniProt O75469); assay: CYP3A4 induction through human pregnane X receptor (PXR) by small molecules, qHTS assay (AID 1346984); further: nearly all actives have a fitted effect of over 40% in size
Outline: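 Readings come from a luciferase reporter: DPX-2 cells, which are HepG2 cotransfected with PXR and a CYP3A4-promoter construct, were exposed to test compounds for 24 h at 37C before One-Glo detection.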

[20] = target: Nuclear receptor subfamily 1 group I member 2 (Homo sapiens) (UniProt O75469); assay: Human pregnane X receptor (PXR) activation by small molecules, qHTS assay (AID 1346985); further: nearly all actives have a fitted effect of over 40% in size
Outline: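 DPX-2 cells (HepG2 co-transfected with a PXR response element and a CYP3A4-promoter luciferase construct) were seeded at 2,000 per well, rested 5 hr at 37C, then exposed to DMSO-dissolved compounds for 24 hr. Activation was read as luciferase luminescence.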

SMILES: CCCCN(CCCCO)N=O
- Potency [1]: inactive
- Potency [2]: inactive
- Potency [3]: inactive
- Potency [4]: inactive
- Potency [5]: inactive
- Potency [6]: inactive
- outcome [7]: inactive
- outcome [8]: inactive
- outcome [9]: inactive
- outcome [10]: inactive
- Potency [11]: inactive
- Potency [12]: inactive
- Potency [13]: inactive
- Potency [14]: inactive
- Potency [15]: inactive
- Potency [16]: inactive

SMILES: COc1ncc(F)c2nc(S(=O)(=O)Nc3c(F)cccc3F)nn12
- Potency [1]: inactive
- Potency [2]: inactive
- Potency [3]: inactive
- Potency [4]: inactive
- Potency [5]: inactive
- Potency [6]: inactive
- outcome [7]: inactive
- outcome [8]: inactive
- outcome [9]: inactive
- outcome [10]: inactive
- Potency [11]: inactive
- Potency [17]: inactive
- Potency [12]: inactive
- Potency [13]: inactive
- Potency [14]: inactive
- Potency [15]: inactive

SMILES: O=C(O)C(Br)CBr (configuration not stated)
- Potency [1]: inactive
- Potency [2]: 5.54 µM (active)
- Potency [3]: inactive
- Potency [4]: inactive
- Potency [5]: inactive
- Potency [6]: inactive
- outcome [7]: inactive
- outcome [8]: inactive
- outcome [9]: inactive
- outcome [10]: inactive
- Potency [11]: inactive
- Potency [17]: inactive
- Potency [13]: inactive
- Potency [14]: inactive
- Potency [15]: 62.2 µM (active)
- Potency [16]: inactive

SMILES: O=C1c2ccccc2C(=O)c2ccccc21
- activity change, negative = cytotoxicity [1]: 2.11% [at 19 µM]
- activation [2]: -0.0487% [at 19 µM]
- activity change, negative = inhibition [3]: 12.9% [at 18.9 µM]
- activity change, negative = cytotoxicity [4]: 9.36% [at 18.9 µM]
- activity change, negative = cytotoxicity [5]: 2.43% [at 19 µM]
- viability change, negative = cytotoxic [6]: -2.72% [at 15.8 µM]
- activity change, negative = cytotoxicity [7]: -4.2% [at 15.8 µM]
- activation [8]: -3.6% [at 15.8 µM]
- activity, negative = inhibition [9]: -1.2% [at 10.5 µM]
- activation [10]: -0.0612% [at 11.8 µM]
- activity change, negative = cytotoxicity [11]: 8.57% [at 19 µM]
- caspase activation [17]: -0.684% [at 19 µM]
- activity change, negative = cytotoxicity [12]: 11.3% [at 19 µM]
- caspase-3/7 activation [13]: 2.01% [at 19 µM]
- activity change, negative = cytotoxicity [14]: 8.77% [at 19 µM]
- max activation [18]: 7.01%
- Potency [19]: inactive
- Potency [20]: inactive

SMILES: COC(=O)c1ccccc1S(=O)(=O)NC(=O)N(C)c1nc(C)nc(OC)n1
- Potency [1]: inactive
- Potency [2]: inactive
- Potency [3]: inactive
- Potency [4]: inactive
- Potency [5]: inactive
- Potency [6]: inactive
- outcome [7]: inactive
- outcome [8]: inactive
- outcome [9]: inactive
- outcome [10]: inactive
- Potency [11]: inactive
- Potency [17]: inactive
- Potency [12]: inactive
- Potency [13]: inactive
- Potency [14]: inactive
- Potency [15]: inactive
- Potency [16]: inactive

SMILES: CCC#N
- Potency [1]: inactive
- Potency [2]: inactive
- Potency [3]: inactive
- Potency [4]: inactive
- Potency [5]: inactive
- Potency [6]: inactive
- outcome [7]: inactive
- outcome [8]: inactive
- outcome [9]: inactive
- outcome [10]: inactive
- Potency [11]: inactive
- Potency [17]: inactive
- Potency [12]: inactive
- Potency [13]: inactive
- Potency [14]: inactive
- Potency [15]: inactive

SMILES: CCC(=O)c1ccccc1
- Potency [1]: inactive
- Potency [2]: inactive
- Potency [3]: inactive
- Potency [4]: inactive
- Potency [5]: inactive
- Potency [6]: inactive
- outcome [7]: inactive
- outcome [8]: inactive
- outcome [9]: inactive
- outcome [10]: inactive
- Potency [11]: inactive
- Potency [17]: inactive
- Potency [12]: inactive
- Potency [13]: inactive
- Potency [14]: inactive
- Potency [15]: inactive

SMILES: CNC(=O)O/N=C(\C)SC
- Potency [1]: inactive
- Potency [2]: inactive
- Potency [3]: inactive
- Potency [4]: inactive
- Potency [5]: inactive
- Potency [6]: inactive
- outcome [7]: inactive
- outcome [8]: inactive
- outcome [9]: inactive
- outcome [10]: inactive
- Potency [11]: inactive
- Potency [17]: inactive
- Potency [12]: inactive
- Potency [13]: inactive
- Potency [14]: inactive
- Potency [15]: inactive
- Potency [16]: 1.59 µM (active)
